Compounds without any hit were thinned out: in the full panel of roughly 79,000, 15% have a hit. A number with no mark means an inactive call. Calls of active or inactive are those of the source. Rule as the data show it: active = growth inhibition above about 70%; inactive = the rest.
assay: NCI Yeast Anticancer Drug Screen. Data for the rad50 strain (AID 155);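 also: 0% = growth of vehicle-only cultures of the same strain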; conditions: S. cerevisiae rad50 strain growth inhibition; at 50.0 µM; hits give high values
Summary of the method: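 DNA repair mutant yeast, compound exposure, growth read-out; inhibition is taken relative to vehicle.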

Row | SMILES | growth inhibition
1 | CCCCCCCCc1ccc2c3ccccc3c3ccccc3c2c1 | 76.8% (active)
2 | O=C1C(=O)c2ccc(Br)cc2C(O)=C1C(c1ccccc1)c1ccccc1 | 25.6%
3 | CN(C)Cc1ccc2[nH]c3c(c2c1)CCCC3 | 66.8%
4 | COc1ccc(NC(=O)Nc2ccc(Cl)cc2)nn1 | -10%
5 | CO/N=C/c1cc(NC(=S)c2ccoc2C)ccc1Cl | 93.2% (active)
6 | O=C(Sc1c(-c2ccccc2)c(=O)n(-c2ccccc2)c(=S)n1-c1ccccc1)c1cccs1 | 72.2% (active)
7 | O=C1/C(=C/c2ccc(F)cc2)CNC/C1=C\c1ccc(F)cc1 | 79.2% (active)
8 | O=c1cc2cccccc-2cc1O | 87.2% (active)
9 | Oc1c(Br)cc(Br)cc1-c1ccccc1 | 98.1% (active)
10 | C(=[CH]/[Sn]([c]1ccccc1)([c]1ccccc1)[c]1ccccc1)/c1ccccc1 | 94.8% (active)
11 | CCCCCCCCCN1CCNC1=S | 38.9%
12 | O=C1C/C(=C\c2ccccc2)C(=O)c2ccccc2N1 | 57.8%
13 | CN(C)C(=O)Nc1ccc(Cc2ccc(NC(=O)N(C)C)cc2)cc1 | -3%
14 | C=C1CC(C)(COc2ccc3c(C)c(Cl)c(=O)oc3c2)OC1=O (stereo not given) | 80% (active)
15 | CC[C@@]1(OP(=O)(O)O)C(=O)OCc2c1cc1n(c2=O)Cc2cc3ccccc3nc2-1 | 79.2% (active)
16 | O=S(=O)(Sc1ccccc1)C(c1ccccc1)c1ccccc1 | -21.6%
17 | CCOC(=O)c1c(N)sc2c1CCCCC2 | 47%
18 | CCCCCCCCCCCCCCNCCN | 88.1% (active)
19 | CCCN(CCC)CCNc1ccc(C)c2sc3ccccc3c(=O)c12 | 99.7% (active)
20 | CC1CC2(C)ON=C(c3ccccc3)N2c2ccccc2S1 (stereo not given) | 87.7% (active)

Row | SMILES | growth inhibition
21 | COc1ccc(N=NN2CCCC2)cc1 | 89.7% (active)
22 | S=C(Nc1ccccc1)NC1CC2C=CC1CC2 (stereo not given) | -5%
23 | C=CCOC(=O)C(O)C(CC)CCCCC (stereo not given) | 52.9%
24 | NC(=O)c1ccccc1C(=O)O | 12.9%
25 | CS(=O)(=O)c1cc(=O)c2ccccc2s1 | 97.2% (active)
26 | O=C([O][Sb]([O]C(=O)C(Cl)(Cl)Cl)([c]1ccccc1)([c]1ccccc1)[c]1ccccc1)C(Cl)(Cl)Cl | 41%
27 | CCCCCCCCCCCCCCCCCCOP(=O)([O-])OCC[N+](C)(C)C | 90.5% (active)
28 | Nc1ccc(SCCCc2c(N)nc(N)nc2N)cc1 | 57.5%
29 | O=C1C=CC(=O)c2c1cc1ccccc1c2O | 4.45%
30 | CCN(CC)CC(O)CNc1ccc(NCC(O)CCl)c2c1C(=O)c1ccccc1C2=O (stereo not given) | 36%
31 | N#Cc1c(N)nc2c(N=Nc3ccccc3)c(N)nn2c1Nc1ccccc1 | 51.5%
32 | CC(O)c1c2ccccc2cc2ccccc12 (stereo not given) | 84.4% (active)
33 | Cc1ccccc1NC(=O)C1C(=O)N(c2ccccc2C)C(=O)/C1=N/O (stereo not given) | -21.4%
34 | O=Cc1ccc(-c2nccc3c2[nH]c2ccccc23)o1 | 78.2% (active)
35 | C=CC(C)(CCC=C(C)C)OC(=O)Nc1ccccc1 (stereo not given) | -7.2%
36 | Oc1ccc(-c2nnc(-c3ccc(Cl)cc3Cl)o2)cc1 | 54.6%
37 | C/C=C1\CC(C)(CC)C(C#N)(C#N)C(N)=C1C#N (stereo not given) | -5.9%
38 | Cc1nc(-c2ccccc2)nc2c1nc(C(C)C)n2Nc1ccccc1 | 94.1% (active)
39 | Cc1csc2c1C(=O)c1ccsc1C2=O | 88.8% (active)
40 | COc1cc(Nc2ccc(Oc3ccc(O)cc3)cc2)c2ncccc2c1 | 42.5%

assay: NCI Yeast Anticancer Drug Screen. Data for the mec2-1 strain (AID 157); conditions: S. cerevisiae mec2-1 strain, at 5.0 µM (retest, dose inferred, filed as 0.5), hits give high values
Summary of the method: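 Vehicle-treated cultures served as reference for growth inhibition of compound-exposed mec2-1 yeast.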

Row | SMILES | growth inhibition
41 | CCCCCCCCc1ccc2c3ccccc3c3ccccc3c2c1 | -19%
42 | O=C1C(=O)c2ccc(Br)cc2C(O)=C1C(c1ccccc1)c1ccccc1 | 28%
43 | CN(C)Cc1ccc2[nH]c3c(c2c1)CCCC3 | 11%
44 | COc1ccc(NC(=O)Nc2ccc(Cl)cc2)nn1 | -4%
45 | CO/N=C/c1cc(NC(=S)c2ccoc2C)ccc1Cl | -16%
46 | O=C(Sc1c(-c2ccccc2)c(=O)n(-c2ccccc2)c(=S)n1-c1ccccc1)c1cccs1 | 39%
47 | O=C1/C(=C/c2ccc(F)cc2)CNC/C1=C\c1ccc(F)cc1 | 5%
48 | O=c1cc2cccccc-2cc1O | -42%
49 | Oc1c(Br)cc(Br)cc1-c1ccccc1 | 9%
50 | C(=[CH]/[Sn]([c]1ccccc1)([c]1ccccc1)[c]1ccccc1)/c1ccccc1 | 95% (active)
51 | CCCCCCCCCN1CCNC1=S | -7%
52 | O=C1C/C(=C\c2ccccc2)C(=O)c2ccccc2N1 | -3%
53 | CN(C)C(=O)Nc1ccc(Cc2ccc(NC(=O)N(C)C)cc2)cc1 | -29%
54 | C=C1CC(C)(COc2ccc3c(C)c(Cl)c(=O)oc3c2)OC1=O (stereo not given) | 2%
55 | CC[C@@]1(OP(=O)(O)O)C(=O)OCc2c1cc1n(c2=O)Cc2cc3ccccc3nc2-1 | 33%
56 | O=S(=O)(Sc1ccccc1)C(c1ccccc1)c1ccccc1 | 2%
57 | CCOC(=O)c1c(N)sc2c1CCCCC2 | -51%
58 | CCCCCCCCCCCCCCNCCN | 46%
59 | CCCN(CCC)CCNc1ccc(C)c2sc3ccccc3c(=O)c12 | 4%
60 | CC1CC2(C)ON=C(c3ccccc3)N2c2ccccc2S1 (stereo not given) | -4%

Row | SMILES | growth inhibition
61 | COc1ccc(N=NN2CCCC2)cc1 | 25%
62 | S=C(Nc1ccccc1)NC1CC2C=CC1CC2 (stereo not given) | -11%
63 | C=CCOC(=O)C(O)C(CC)CCCCC (stereo not given) | 0%
64 | NC(=O)c1ccccc1C(=O)O | -5%
65 | CS(=O)(=O)c1cc(=O)c2ccccc2s1 | 23%
66 | O=C([O][Sb]([O]C(=O)C(Cl)(Cl)Cl)([c]1ccccc1)([c]1ccccc1)[c]1ccccc1)C(Cl)(Cl)Cl | 7%
67 | CCCCCCCCCCCCCCCCCCOP(=O)([O-])OCC[N+](C)(C)C | -2%
68 | Nc1ccc(SCCCc2c(N)nc(N)nc2N)cc1 | 1%
69 | O=C1C=CC(=O)c2c1cc1ccccc1c2O | 15%
70 | CCN(CC)CC(O)CNc1ccc(NCC(O)CCl)c2c1C(=O)c1ccccc1C2=O (stereo not given) | 98% (active)
71 | N#Cc1c(N)nc2c(N=Nc3ccccc3)c(N)nn2c1Nc1ccccc1 | -2%
72 | CC(O)c1c2ccccc2cc2ccccc12 (stereo not given) | -7%
73 | Cc1ccccc1NC(=O)C1C(=O)N(c2ccccc2C)C(=O)/C1=N/O (stereo not given) | 3%
74 | O=Cc1ccc(-c2nccc3c2[nH]c2ccccc23)o1 | 15%
75 | C=CC(C)(CCC=C(C)C)OC(=O)Nc1ccccc1 (stereo not given) | 2%
76 | Oc1ccc(-c2nnc(-c3ccc(Cl)cc3Cl)o2)cc1 | 2%
77 | C/C=C1\CC(C)(CC)C(C#N)(C#N)C(N)=C1C#N (stereo not given) | -3%
78 | Cc1nc(-c2ccccc2)nc2c1nc(C(C)C)n2Nc1ccccc1 | -3%
79 | Cc1csc2c1C(=O)c1ccsc1C2=O | 50%
80 | COc1cc(Nc2ccc(Oc3ccc(O)cc3)cc2)c2ncccc2c1 | -12%

— PubChem BioAssay (NCI)
